In PubChem BioAssay (EPA / NIEHS):
Records with an inconclusive call do not appear. Activity calls are given as the source filed them. Rule for the calls: active = hit-call score of the fitted dose curve at least 0.9, where 1 is the maximum; inconclusive = response in the unintended direction; inactive = score below 0.9.

Key:
[1] = target: rat Neurokinin-1 Receptor (NK1), Tacr1 (gene 24807) (UniProt P14600); test: NVS_GPCR_rNK1: NovaScreen (NVS) G Protein-Coupled Receptor Assay for rat Neurokinin-1 Receptor (NK1) (AID 2283309)
Summary of the method: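 Competitive radioligand binding to NK1 in rat submaxillary membranes, 1 h incubation, filtration and scintillation read-out. Compounds first screened at 25 uM in duplicate, then concentration-response for actives; signal loss relative to DMSO.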

[2] = target: rat Opioid Receptor, Non-selective Sodium (Na+) Binding, Oprm1 (gene 25601) (UniProt P33535); test: NVS_GPCR_rOpiate_NonSelectiveNa: NovaScreen (NVS) G Protein-Coupled Receptor Assay for rat Opioid Receptor, Non-selective Sodium (Na+) Binding (AID 2283311)
Summary of the method: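 Filtration radioligand binding on rat forebrain membrane preparations, read 1.5 h after dosing. Single-concentration 25 µM primary screen in duplicate, followed by singleton concentration series to 50 µM max for actives; DMSO baseline.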

[3] = target: rat Opioid Receptor, Non-selective Binding, Oprm1 (gene 25601) (UniProt P33535); test: NVS_GPCR_rOpiate_NonSelective: NovaScreen (NVS) G Protein-Coupled Receptor Assay for rat Opioid Receptor, Non-selective Binding (AID 2283318)
Summary of the method: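 Filter-based radioligand displacement using rat forebrain membrane preparations, measured 1.5 h post-dosing. Single-concentration duplicate screen at 25 uM, follow-up in concentration series; activity taken as signal loss relative to DMSO.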

[4] = target: Sodium channel protein type 1 subunit alpha (Rattus norvegicus) (UniProt P04774); test: NVS_IC_rNaCh_site2: NovaScreen (NVS) Ion Channel Assay for rat Sodium Channel, Site 2 (NaCh) (AID 2283322);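 note: hit means loss of radioligand binding signal relative to DMSO so AC50 marks displacement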
Summary of the method: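 Initial duplicate single-point testing at 25 uM, followed by concentration-response runs for actives. Binding of radioligand to rat forebrain membranes quantified after 1 h via filter-based radiodetection.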

[5] = target: human Peripheral-type Benzodiazepine Receptor (PBR), TSPO (gene 706) (UniProt P30536); test: NVS_MP_hPBR: NovaScreen (NVS) Membrane Protein Assay for human Peripheral-type Benzodiazepine Receptor (PBR) (AID 2283331);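 note: hits reduce radioligand binding relative to DMSO baseline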
Summary of the method: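 Cell-free binding to human colonic membrane preparations measured by filter-based scintillation counting after 1 h. Compounds first run at 25 uM in duplicate, then concentration series for actives; signal loss against DMSO baseline.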

[6] = target: rat Glutamate, AMPA Site (AMPA), Gria1 (gene 50592) (UniProt P19490); test: NVS_LGIC_rAMPA: NovaScreen (NVS) Ligand-Gated Ion Channel Assay for rat Glutamate, AMPA Site (AMPA) (AID 2283324)
Summary of the method: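 Screening at 25 uM in duplicate preceded concentration series reaching 50 uM for qualifying compounds. Radioligand displacement on rat forebrain membranes, 1 h, filter-based scintillation readout; reduced binding relative to DMSO.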

[7] = target: rat Neonicotinoid receptor (NNR), Chrna7 (gene 25302) (UniProt Q05941); test: NVS_LGIC_rNNR_BungSens: NovaScreen (NVS) Ligand-Gated Ion Channel Assay for rat Neonicotinoid receptor (NNR) (AID 2283315)
Summary of the method: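 Rat cortical membrane preparation incubated 2.5 h with tritiated or iodinated radioligand and test chemical. Bound radioactivity was filtered and counted by scintillation, and displacement was analysed against DMSO.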

[8] = target: Metabotropic glutamate receptor 1 (Rattus norvegicus) (UniProt P23385); test: NVS_GPCR_rmMGluR1: NovaScreen (NVS) G Protein-Coupled Receptor Assay for rat Glutamate Metabotropic Receptor 1 (MGluR1) (AID 2283305)
Summary of the method: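 Binding to native receptor from rat cerebellum extract, measured as displacement of a radioligand (scintillation counting, filter separation) after 1 hour. Compounds tested at 25 uM in duplicate, then titrated to a 50 uM maximum.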

[9] = target: Adra2b (gene 24174) (UniProt P19328); test: NVS_GPCR_rmAdra2B: NovaScreen (NVS) G Protein-Coupled Receptor Assay for hybird cells Adrenergic, Alpha 2B Receptor (Adra2B) (AID 2283306)
Summary of the method: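 Compounds screened first at 25 uM in duplicate, with actives followed up in concentration-response; specific radioligand displacement from hybrid neuroglioma/blastoma cell membrane preparations measured by filter scintillation counting after 1 h, normalized to DMSO.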

[10] = target: rat Glutamate, NMDA Agonist Site (GluNMDA), Grin1 (gene 24408) (UniProt P35439); test: NVS_LGIC_rGluNMDA_Agonist: NovaScreen (NVS) Ligand-Gated Ion Channel Assay for rat Glutamate, NMDA Agonist Site (GluNMDA) (AID 2283327)
Summary of the method: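 Radioligand displacement at the agonist site on rat forebrain membrane preparations, read by filter scintillation after 1 h. Chemicals were first run at 25 uM in duplicate; those passing threshold were titrated to a 50 uM maximum.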

[11] = target: rat Somatostatin Receptor (SST), Sstr1 (gene 25033) (UniProt P28646); test: NVS_GPCR_rSST: NovaScreen (NVS) G Protein-Coupled Receptor Assay for rat Somatostatin Receptor (SST) (AID 2283314)
Summary of the method: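 Single-concentration duplicate screen (25 uM), then concentration-response up to 50 uM for chemicals passing a threshold such as 30% inhibition. Membranes came from rat forebrain. Binding was measured 1 h post-dose by filter radiodetection and scintillation, relative to DMSO.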

[12] = target: human Serotonin, 5-Hydroxytryptamine Receptor 3 (5HT3), HTR3A (gene 3359) (UniProt P46098); test: NVS_LGIC_h5HT3: NovaScreen (NVS) Ligand-Gated Ion Channel Assay for human Serotonin, 5-Hydroxytryptamine Receptor 3 (5HT3) (AID 2283325)
Summary of the method: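 Initially tested at 25 uM in duplicate, then up to 50 uM in concentration-response for actives, compounds competed with a radioligand for HEK293-derived human 5-HT3 receptor. Bound counts were measured by filtration and scintillation at 1 h; loss of signal versus DMSO.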

[13] = target: rat Glutamate Metabotropic Receptor 5 (MGluR5), Grm5 (gene 24418) (UniProt P31424); test: NVS_GPCR_rmMGluR5: NovaScreen (NVS) G Protein-Coupled Receptor Assay for rat Glutamate Metabotropic Receptor 5 (MGluR5) (AID 2283307)
Summary of the method: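 Compounds first screened in duplicate at 25 uM, then in concentration series up to 50 uM if over threshold. Radioligand displacement on rat whole-brain membranes, filtration and scintillation counting after 1.5 h; binding loss relative to DMSO.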

[14] = target: rat Neurokinin-3 Receptor (NK3), Tacr3 (gene 24808) (UniProt P16177); test: NVS_GPCR_rNK3: NovaScreen (NVS) G Protein-Coupled Receptor Assay for rat Neurokinin-3 Receptor (NK3) (AID 2283310)
Summary of the method: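 Filter-based radioligand displacement on rat cortex membrane preparations, read by scintillation 2 h post-dose. Chemicals first tested in duplicate at 25 uM; actives followed up in concentration series with a 50 uM maximum.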

[15] = target: rat Thyrotropin Releasing Hormone Receptor (TRH), Trhr (gene 25570) (UniProt Q01717); test: NVS_GPCR_rTRH: NovaScreen (NVS) G Protein-Coupled Receptor Assay for rat Thyrotropin Releasing Hormone Receptor (TRH) (AID 2283329);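 note: hit means lower bound tracer signal versus DMSO baseline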
Summary of the method: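 Rat forebrain membrane prep, radioligand displacement, filter scintillation readout at 4 h. Single conc 25 uM, duplicate; actives retested as concentration series. DMSO = negative control/baseline.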

[16] = NVS_IC_rCaDHPRCh_L: NovaScreen (NVS) Ion Channel Assay for rat Calcium Channel, Type L, Dihydropyridine Site (CaDHPRCh_L) (AID 2283320)
Summary of the method: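 Rat cortex membrane preparation; dihydropyridine-site radioligand displacement read 1 h post-dose by filtration and scintillation. Primary single-point screen 25 uM in duplicate, then concentration series to 50 uM maximum; DMSO as negative control.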

[17] = target: bovine Gamma-Aminobutyric Acid Type A Receptor BDZ, alpha 5 site (GABARa5), GABRA5 (gene 523515) (UniProt Q08E50); test: NVS_LGIC_bGABARa5: NovaScreen (NVS) Ligand-Gated Ion Channel Assay for bovine Gamma-Aminobutyric Acid Type A Receptor BDZ, alpha 5 site (GABARa5) (AID 2283323)
Summary of the method: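 Tested first in duplicate at a single 25 uM, with hits re-run in concentration series to a 50 uM maximum. Bovine hippocampal membranes; specific radioligand displacement measured by filter scintillation counting 1 hr post-dose.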

[18] = target: rat Vasopressin 1 Receptor (V1), Avpr1a (gene 25107) (UniProt P30560); test: NVS_GPCR_rV1: NovaScreen (NVS) G Protein-Coupled Receptor Assay for rat Vasopressin 1 Receptor (V1) (AID 2283316)
Summary of the method: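 Concentration-response up to 50 uM for chemicals passing a threshold such as 30% inhibition in an initial duplicate 25 uM screen. Displacement of radioligand from rat liver membranes measured after 1.5 h by filtration and scintillation.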

Sequence of rat Neurokinin-1 Receptor (NK1), Tacr1 (gene 24807) (P14600 whole entry, looked up): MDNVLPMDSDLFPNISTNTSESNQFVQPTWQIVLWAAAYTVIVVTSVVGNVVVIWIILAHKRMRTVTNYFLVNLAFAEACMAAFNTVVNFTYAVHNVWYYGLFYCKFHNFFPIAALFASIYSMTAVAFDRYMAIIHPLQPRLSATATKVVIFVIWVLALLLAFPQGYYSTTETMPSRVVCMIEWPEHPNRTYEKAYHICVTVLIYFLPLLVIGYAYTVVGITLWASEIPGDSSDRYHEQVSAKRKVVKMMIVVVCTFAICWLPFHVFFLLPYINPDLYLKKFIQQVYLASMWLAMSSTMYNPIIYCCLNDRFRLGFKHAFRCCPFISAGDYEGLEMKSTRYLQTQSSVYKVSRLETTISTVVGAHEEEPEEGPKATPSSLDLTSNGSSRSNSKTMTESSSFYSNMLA
Sequence of rat Neonicotinoid receptor (NNR), Chrna7 (gene 25302) (Q05941 whole entry, looked up): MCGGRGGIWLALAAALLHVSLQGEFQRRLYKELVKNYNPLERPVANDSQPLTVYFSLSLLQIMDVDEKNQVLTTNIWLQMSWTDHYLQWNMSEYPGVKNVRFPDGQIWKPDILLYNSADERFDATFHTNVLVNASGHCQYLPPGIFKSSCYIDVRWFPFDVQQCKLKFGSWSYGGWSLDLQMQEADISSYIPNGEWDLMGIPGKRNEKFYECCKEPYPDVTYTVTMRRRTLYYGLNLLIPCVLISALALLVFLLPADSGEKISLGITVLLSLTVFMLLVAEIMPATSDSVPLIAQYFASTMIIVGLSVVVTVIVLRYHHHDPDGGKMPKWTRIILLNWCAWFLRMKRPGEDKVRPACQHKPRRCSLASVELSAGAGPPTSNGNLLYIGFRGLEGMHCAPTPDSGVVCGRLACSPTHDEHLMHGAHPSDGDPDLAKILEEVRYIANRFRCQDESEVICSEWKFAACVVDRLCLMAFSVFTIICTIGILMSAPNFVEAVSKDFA
Sequence of rat Opioid Receptor, Non-selective Sodium (Na+) Binding, Oprm1 (gene 25601) (P33535 whole entry, looked up): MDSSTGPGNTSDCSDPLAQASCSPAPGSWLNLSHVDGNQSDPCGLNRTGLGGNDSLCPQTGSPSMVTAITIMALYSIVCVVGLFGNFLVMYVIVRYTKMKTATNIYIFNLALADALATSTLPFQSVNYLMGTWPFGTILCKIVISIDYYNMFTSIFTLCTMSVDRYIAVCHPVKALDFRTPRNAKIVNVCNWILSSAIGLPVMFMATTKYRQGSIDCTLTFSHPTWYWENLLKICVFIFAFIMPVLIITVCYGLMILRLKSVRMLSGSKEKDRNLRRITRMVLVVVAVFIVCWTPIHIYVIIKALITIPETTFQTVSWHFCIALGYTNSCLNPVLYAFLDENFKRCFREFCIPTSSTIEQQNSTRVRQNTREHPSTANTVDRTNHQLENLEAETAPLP
Sequence of rat Opioid Receptor, Non-selective Binding, Oprm1 (gene 25601) (P33535 whole entry, looked up): as above
Sequence of human Peripheral-type Benzodiazepine Receptor (PBR), TSPO (gene 706) (P30536 whole entry, looked up): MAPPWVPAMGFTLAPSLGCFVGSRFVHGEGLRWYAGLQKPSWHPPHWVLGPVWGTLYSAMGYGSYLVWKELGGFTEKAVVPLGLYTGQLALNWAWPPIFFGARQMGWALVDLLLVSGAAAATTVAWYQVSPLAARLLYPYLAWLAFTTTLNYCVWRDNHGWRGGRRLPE
Sequence of rat Glutamate, AMPA Site (AMPA), Gria1 (gene 50592) (P19490 whole entry, looked up): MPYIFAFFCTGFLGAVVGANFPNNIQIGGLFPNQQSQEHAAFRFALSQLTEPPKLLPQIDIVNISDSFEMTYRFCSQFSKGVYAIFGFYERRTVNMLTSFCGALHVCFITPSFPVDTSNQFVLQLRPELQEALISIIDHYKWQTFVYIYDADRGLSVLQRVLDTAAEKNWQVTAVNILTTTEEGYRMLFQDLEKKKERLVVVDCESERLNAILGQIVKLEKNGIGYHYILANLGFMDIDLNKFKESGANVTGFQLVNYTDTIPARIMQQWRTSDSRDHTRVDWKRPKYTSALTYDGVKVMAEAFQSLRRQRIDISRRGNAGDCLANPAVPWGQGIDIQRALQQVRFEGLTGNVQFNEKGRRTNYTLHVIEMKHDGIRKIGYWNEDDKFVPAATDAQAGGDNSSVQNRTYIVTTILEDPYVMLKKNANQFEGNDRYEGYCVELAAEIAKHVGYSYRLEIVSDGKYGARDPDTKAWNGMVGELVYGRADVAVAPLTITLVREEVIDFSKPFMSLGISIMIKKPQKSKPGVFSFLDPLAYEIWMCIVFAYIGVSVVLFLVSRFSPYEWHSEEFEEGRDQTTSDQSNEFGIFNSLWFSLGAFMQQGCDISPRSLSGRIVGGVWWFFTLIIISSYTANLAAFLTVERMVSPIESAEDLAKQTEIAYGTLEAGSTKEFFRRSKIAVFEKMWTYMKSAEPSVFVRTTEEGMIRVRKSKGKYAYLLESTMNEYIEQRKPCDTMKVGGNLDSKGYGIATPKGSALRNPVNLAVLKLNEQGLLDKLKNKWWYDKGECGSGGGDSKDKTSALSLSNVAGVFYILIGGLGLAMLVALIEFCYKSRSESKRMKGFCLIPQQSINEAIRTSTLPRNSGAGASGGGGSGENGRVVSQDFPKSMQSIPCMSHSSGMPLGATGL
Sequence of Adra2b (gene 24174) (P19328 whole entry, looked up): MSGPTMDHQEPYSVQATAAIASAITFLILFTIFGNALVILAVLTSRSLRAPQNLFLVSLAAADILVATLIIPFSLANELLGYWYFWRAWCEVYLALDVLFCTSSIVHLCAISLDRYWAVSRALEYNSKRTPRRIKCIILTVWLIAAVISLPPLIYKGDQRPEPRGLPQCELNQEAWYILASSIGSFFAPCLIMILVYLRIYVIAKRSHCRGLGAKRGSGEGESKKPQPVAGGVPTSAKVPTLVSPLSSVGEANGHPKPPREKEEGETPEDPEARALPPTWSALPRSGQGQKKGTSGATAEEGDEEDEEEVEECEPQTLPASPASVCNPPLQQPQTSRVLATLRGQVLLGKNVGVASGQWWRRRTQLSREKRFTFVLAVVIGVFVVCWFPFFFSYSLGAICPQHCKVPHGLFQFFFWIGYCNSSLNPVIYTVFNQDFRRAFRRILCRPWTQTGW
Sequence of rat Thyrotropin Releasing Hormone Receptor (TRH), Trhr (gene 25570) (Q01717 whole entry, looked up): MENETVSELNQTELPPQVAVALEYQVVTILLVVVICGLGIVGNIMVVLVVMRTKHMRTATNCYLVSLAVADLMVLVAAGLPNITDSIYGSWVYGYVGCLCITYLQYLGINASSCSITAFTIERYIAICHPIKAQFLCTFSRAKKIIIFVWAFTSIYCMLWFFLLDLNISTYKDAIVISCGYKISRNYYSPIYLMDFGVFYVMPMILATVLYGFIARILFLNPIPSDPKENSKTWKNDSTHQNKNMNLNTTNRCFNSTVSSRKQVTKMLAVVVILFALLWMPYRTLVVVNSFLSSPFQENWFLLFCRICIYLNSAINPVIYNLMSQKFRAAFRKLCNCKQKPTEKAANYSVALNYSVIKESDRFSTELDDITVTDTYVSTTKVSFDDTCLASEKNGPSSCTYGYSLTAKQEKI
Sequence of rat Somatostatin Receptor (SST), Sstr1 (gene 25033) (P28646 whole entry, looked up): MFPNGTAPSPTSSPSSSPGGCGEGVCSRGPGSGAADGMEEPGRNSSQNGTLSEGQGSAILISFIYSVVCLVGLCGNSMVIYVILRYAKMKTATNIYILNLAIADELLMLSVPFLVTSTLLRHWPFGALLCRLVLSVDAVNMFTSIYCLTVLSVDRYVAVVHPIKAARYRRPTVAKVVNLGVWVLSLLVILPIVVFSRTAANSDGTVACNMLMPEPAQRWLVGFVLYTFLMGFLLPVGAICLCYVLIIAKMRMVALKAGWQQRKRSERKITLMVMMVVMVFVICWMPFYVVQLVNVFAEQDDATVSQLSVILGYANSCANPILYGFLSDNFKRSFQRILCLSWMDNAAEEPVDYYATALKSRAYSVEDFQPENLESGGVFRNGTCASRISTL
Sequence of human Serotonin, 5-Hydroxytryptamine Receptor 3 (5HT3), HTR3A (gene 3359) (P46098 whole entry, looked up): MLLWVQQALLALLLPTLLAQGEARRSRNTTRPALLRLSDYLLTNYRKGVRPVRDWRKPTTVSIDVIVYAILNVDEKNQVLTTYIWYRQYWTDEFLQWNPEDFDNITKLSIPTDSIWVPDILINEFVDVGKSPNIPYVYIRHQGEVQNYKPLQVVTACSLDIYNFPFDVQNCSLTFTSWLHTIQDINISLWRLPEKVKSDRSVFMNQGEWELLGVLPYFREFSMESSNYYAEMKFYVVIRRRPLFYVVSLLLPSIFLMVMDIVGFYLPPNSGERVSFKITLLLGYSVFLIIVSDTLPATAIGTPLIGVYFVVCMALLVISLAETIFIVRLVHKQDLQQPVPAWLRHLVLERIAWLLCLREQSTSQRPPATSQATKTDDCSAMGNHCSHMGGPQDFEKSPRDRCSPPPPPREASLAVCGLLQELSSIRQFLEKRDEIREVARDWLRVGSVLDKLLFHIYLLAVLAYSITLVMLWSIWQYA
Sequence of rat Neurokinin-3 Receptor (NK3), Tacr3 (gene 24808) (P16177 whole entry, looked up): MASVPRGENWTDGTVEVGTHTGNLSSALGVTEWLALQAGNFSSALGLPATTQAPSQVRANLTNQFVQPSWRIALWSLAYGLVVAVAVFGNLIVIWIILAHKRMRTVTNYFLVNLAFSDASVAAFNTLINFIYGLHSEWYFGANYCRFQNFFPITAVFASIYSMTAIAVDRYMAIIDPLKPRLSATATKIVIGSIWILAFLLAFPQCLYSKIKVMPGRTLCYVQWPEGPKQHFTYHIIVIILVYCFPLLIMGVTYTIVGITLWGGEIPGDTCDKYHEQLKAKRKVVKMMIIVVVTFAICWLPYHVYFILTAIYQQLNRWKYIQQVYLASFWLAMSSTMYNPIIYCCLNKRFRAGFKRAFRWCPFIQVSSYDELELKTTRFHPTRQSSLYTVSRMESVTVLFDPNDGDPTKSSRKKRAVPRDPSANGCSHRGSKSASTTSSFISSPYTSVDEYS

What does the source list for `O=C(O)Cc1cc(I)c(Oc2cc(I)c(O)c(I)c2)c(I)c1`?
outcome [1]: inactive; outcome [2]: inactive; outcome [3]: inactive; outcome [4]: inactive; outcome [5]: inactive

What does the source list for `CC[C@H](C)[C@@H](C(=O)O)n1sc2ccccc2c1=O`?
AC50 [2]: 3.52 µM (active); outcome [6]: inactive

Which results are given for `O=c1c(-c2ccc(O)cc2)coc2cc(O)ccc12`?
outcome [1]: inactive; outcome [7]: inactive; outcome [3]: inactive

Which AC50 [8] does the source give for `CCCCCCCCCCCCc1ccccc1S(=O)(=O)O` here?
The AC50 was 8.71 µM (active).

And the AC50 [9]?
The AC50 was 25 µM (active).

What about the AC50 [10] of the same compound?
The AC50 was 20.1 µM (active).

Which results are given for `NC(=O)N(O)[C@@H]1C=C[C@H](Oc2cccc(Oc3ccc(F)cc3)c2)C1`?
outcome [9]: inactive; outcome [1]: inactive; outcome [11]: inactive; outcome [3]: inactive; outcome [4]: inactive; outcome [6]: inactive; outcome [12]: inactive; AC50 [5]: 28.5 µM (active)

For `O=C(O)c1ccccc1C(c1ccc(O)cc1)c1ccc(O)cc1`, which outcome [1] is on record?
The outcome was “inactive”.

Which outcome [7] does the source give for `CCC(C)(C)C1CCC(O)CC1` (configuration not stated) here?
The outcome was “inactive”.

With `Nc1cccc2c(N)cccc12` as the compound, how does the AC50 [4] read?
Its AC50 is 18.5 µM (active).

What does the source list for `Cc1cc(C)c(O)c(C)c1`?
outcome [6]: inactive; outcome [10]: inactive

What does the source list for `OC1CCCCC1`?
outcome [13]: inactive; outcome [4]: inactive

Which results are given for `CC[C@H](c1ccc(O)cc1)[C@@H](CC)c1ccc(O)cc1`?
outcome [14]: inactive; AC50 [2]: 1.77 µM (active); outcome [7]: inactive; AC50 [3]: 5.14 µM (active); outcome [4]: inactive; AC50 [5]: 795 nM (active) [middle of 4 runs]

With `Cc1ccc(S(=O)(=O)O)c(C)c1` as the compound, how does the outcome [15] read?
Its outcome is “inactive”.

For `COCC(C)OCC(C)O` (configuration not stated), which outcome [3] is on record?
The outcome was “inactive”.

With `COC(=O)CCCCC(=O)OC` as the compound, how does the outcome [6] read?
Its outcome is “inactive”.

What does the source list for `ClC1=C(Cl)C(Cl)(Cl)C(Cl)=C1Cl`?
outcome [3]: inactive; outcome [16]: inactive; outcome [15]: inactive

With `c1ccc2c(c1)Cc1ccccc1-2` as the compound, how does the outcome [3] read?
Its outcome is “inactive”.

For `CN1CCN(c2ccccc2/C=C2\SCCN(c3ccc(Cl)c(Cl)c3)C2=O)CC1`, which outcome [6] is on record?
The outcome was “inactive”.

Which outcome [1] does the source give for `O=C(OCCOCCOC(=O)c1ccccc1)c1ccccc1` here?
The outcome was “inactive”.

And the outcome [17]?
Its outcome is “inactive”.

Which AC50 [5] does the source give for `CCc1ccc(CCOc2ccc(CC3SC(=O)NC3=O)cc2)nc1` (configuration not stated) here?
Its AC50 is 12.1 µM (active).

Which AC50 [5] does the source give for `NC(=O)N1C(=O)C(C(=O)c2cc(Cl)cs2)c2cc(F)c(Cl)cc21` (configuration not stated) here?
The AC50 was 0.951 µM (active).

With `CCCOc1sc(C(=O)N2CCC(c3cc(CN)ccc3F)CC2)c(C)c1Br` as the compound, how does the AC50 [9] read?
Its AC50 is 6.34 µM (active).

And the AC50 [1]?
The AC50 was 23.2 µM (active).

What about the AC50 [18] of the same compound?
Its AC50 is 23.2 µM (active).

And the AC50 [3]?
The AC50 was 11 µM (active).

What about the AC50 [16] of the same compound?
The AC50 was 14.7 µM (active).

What about the AC50 [4] of the same compound?
Its AC50 is 1.01 µM (active).
